Results on four compounds are retold here after PubChem BioAssay (EPA / NIEHS).

The AC50 is the midpoint of the concentration-response curve, whichever way the signal moves.

Experiment [1] in a line: BSK_CASM3C_SRB: Viability Assessment in the BioMAP Diversity Plus: CASM3C Assay (AID 2283050).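 Also: total protein by SRB staining as cytotoxicity measure in parallel cultures.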 The conditions noted are these: primary human coronary artery smooth muscle cells.
Read-out in experiment [2]: Thrombomodulin, THBD (gene 7056)
The experiment can be described thus: BSK_CASM3C_Thrombomodulin: BioMAP Diversity Plus: CASM3C Assay for Thrombomodulin Biomarker Activity (AID 2283051).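 Also: thrombomodulin protein level measured by ELISA 24 h after dosing.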 The conditions noted are these: primary human coronary artery smooth muscle cells; actives raise or lower the signal.

Read-out in experiment [3]: Tissue Factor, F3 (gene 2152)
Briefly: BSK_CASM3C_TissueFactor: BioMAP Diversity Plus: CASM3C Assay for Tissue Factor Biomarker Activity (AID 2283052).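 Also: cell surface tissue factor protein level read by ELISA.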 The conditions noted are these: primary human coronary artery smooth muscle cells; actives raise or lower the signal.

Read-out in experiment [4]: Interferon-gamma inducible Protein 10 (IP10), CXCL10 (gene 3627)
Briefly: BSK_hDFCGF_IP10: BioMAP Diversity Plus: hDFCGF Assay for Interferon-gamma inducible Protein 10 (IP10) Biomarker Activity (AID 2283053). The following applies: primary human foreskin fibroblasts; actives raise or lower the signal. In a few lines: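 IP-10 levels, quantified by ELISA, are taken from human foreskin fibroblast cultures 24 h after chemical treatment, with DMSO serving as negative control and baseline for bidirectional analysis.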

Read-out in experiment [5]: Urokinase-type plasminogen activator receptor (uPAR), PLAUR (gene 5329)
The experiment can be described thus: BSK_CASM3C_uPAR: BioMAP Diversity Plus: CASM3C Assay for Urokinase-type plasminogen activator receptor (uPAR) Biomarker Activity (AID 2283054).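 Also: cell-surface uPAR protein level quantified by ELISA.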 The following applies: primary human coronary artery smooth muscle cells; actives raise or lower the signal.

Read-out in experiment [6]: Vascular cell adhesion molecule 1 (VCAM1), VCAM1 (gene 7412)
Briefly: BSK_CASM3C_VCAM1: BioMAP Diversity Plus: CASM3C Assay for Vascular cell adhesion molecule 1 (VCAM1) Biomarker Activity (AID 2283055).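 Also: VCAM-1 protein level quantified by ELISA on the cells.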 The following applies: primary human coronary artery smooth muscle cells; actives raise or lower the signal.

Read-out in experiment [7]: Collagen III, COL3A1 (gene 1281)
The experiment can be described thus: BSK_hDFCGF_CollagenIII: BioMAP Diversity Plus: hDFCGF Assay for Collagen III Biomarker Activity (AID 2283056). The conditions noted are these: primary human foreskin fibroblasts; actives raise or lower the signal. A digest of the protocol: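 ELISA readout of Collagen III in human dermal (foreskin) fibroblasts, taken 24 h post-treatment. Gain or loss relative to DMSO vehicle fitted in both directions.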

Read-out in experiment [8]: Epidermal growth factor receptor (EGFR), EGFR (gene 1956)
The experiment can be described thus: BSK_hDFCGF_EGFR: BioMAP Diversity Plus: hDFCGF Assay for Epidermal growth factor receptor (EGFR) Biomarker Activity (AID 2283057). The following applies: primary human foreskin fibroblasts; actives raise or lower the signal. A digest of the protocol: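 Measured by ELISA: EGFR levels on primary human foreskin fibroblasts 24 h after chemical treatment, analysed relative to DMSO with bidirectional fitting.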

Read-out in experiment [9]: Interleukin-8 (IL8), CXCL8 (gene 3576)
The experiment can be described thus: BSK_hDFCGF_IL8: BioMAP Diversity Plus: hDFCGF Assay for Interleukin-8 (IL8) Biomarker Activity (AID 2283058). The conditions noted are these: primary human foreskin fibroblasts; actives raise or lower the signal. A digest of the protocol: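 IL-8 levels read by ELISA at 24 hours after dosing human skin fibroblast cultures. Parallel SRB staining assessed overt cytotoxicity, and gain or loss of signal was fitted against DMSO control.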

Experiment [10] can be described thus: BSK_hDFCGF_Proliferation: Cell Proliferation Assessment in the BioMAP Diversity Plus: hDFCGF Assay (AID 2283059).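 Also: curves fitted for both rise and fall of signal versus DMSO baseline.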 The following applies: primary human foreskin fibroblasts. A digest of the protocol: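 Primary human foreskin fibroblasts, sub-confluent; […]; 10% TCA fix, 0.1% SRB stain, A560 total protein. Gain/loss fitted bidirectionally vs DMSO control.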

The nature of experiment [11]: BSK_hDFCGF_SRB: Viability Assessment in the BioMAP Diversity Plus: hDFCGF Assay (AID 2283061).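 Also: cells exposed to compound for 24 h before the read.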 The conditions noted are these: primary human foreskin fibroblasts. A digest of the protocol: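 Viability was read as total protein: after 10% TCA fixation, wells were stained with 0.1% sulforhodamine B and read at 560 nm. Primary human foreskin fibroblasts were dosed for 24 h, with bidirectional fitting versus DMSO.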

Read-out in experiment [12]: TIMP metallopeptidase inhibitor 1 (TIMP1), TIMP1 (gene 7076)
The experiment can be described thus: BSK_hDFCGF_TIMP1: BioMAP Diversity Plus: hDFCGF Assay for TIMP metallopeptidase inhibitor 1 (TIMP1) Biomarker Activity (AID 2283062). The conditions noted are these: primary human foreskin fibroblasts; actives raise or lower the signal. In a few lines: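 TIMP-1 measured by ELISA 24 h after chemical dosing of primary human skin fibroblasts, with gain or loss fitted relative to DMSO. Parallel SRB staining (560 nm) monitored overt cytotoxicity.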

Read-out in experiment [13]: Matrix Metallopeptidase 1 (MMP1), MMP1 (gene 4312)
Briefly: BSK_hDFCGF_MMP1: BioMAP Diversity Plus: hDFCGF Assay for Matrix Metallopeptidase 1 (MMP1) Biomarker Activity (AID 2283064). The conditions noted are these: primary human foreskin fibroblasts; actives raise or lower the signal. A digest of the protocol: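 Primary human foreskin fibroblasts exposed to chemicals for 24 h; MMP1 measured by ELISA. Cytotoxicity tracked by SRB staining in parallel cultures; bidirectional fit relative to DMSO.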

Read-out in experiment [14]: Vascular cell adhesion molecule 1 (VCAM1), VCAM1 (gene 7412)
The experiment can be described thus: BSK_hDFCGF_VCAM1: BioMAP Diversity Plus: hDFCGF Assay for Vascular cell adhesion molecule 1 (VCAM1) Biomarker Activity (AID 2283065).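 As to AC50: VCAM-1 protein level quantified by ELISA after 24 h chemical exposure.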 The following applies: primary human foreskin fibroblasts; actives raise or lower the signal. In a few lines: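 ELISA readout of VCAM-1 on human dermal fibroblast primary cultures, 24 h after chemical exposure. Gain or loss of signal fitted in both directions against DMSO baseline.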

Read-out in experiment [15]: Plasminogen activator inhibitor-1 (PAI1), SERPINE1 (gene 5054)
The experiment can be described thus: BSK_hDFCGF_PAI1: BioMAP Diversity Plus: hDFCGF Assay for Plasminogen activator inhibitor-1 (PAI1) Biomarker Activity (AID 2283066). The conditions noted are these: primary human foreskin fibroblasts; actives raise or lower the signal. In a few lines: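 PAI-1 levels, determined by ELISA, served as the endpoint in human foreskin fibroblast cultures exposed to compound for 24 h, with DMSO as baseline.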

Read-out in experiment [16]: Intercellular Adhesion Molecule 1 (ICAM1), ICAM1 (gene 3383)
Briefly: BSK_KF3CT_ICAM1: BioMAP Diversity Plus: KF3CT Assay for Intercellular Adhesion Molecule 1 (ICAM1) Biomarker Activity (AID 2283067). The conditions noted are these: primary human keratinocytes with fibroblasts; actives raise or lower the signal. A digest of the protocol:
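Cell-surface ICAM-1 was measured by ELISA 24 h after dosing primary human skin keratinocytes co-cultured with fibroblasts. Parallel SRB staining tracked overt cytotoxicity. Gain or loss of signal was fitted relative to DMSO.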

Read-out in experiment [17]: Interferon-gamma inducible Protein 10 (IP10), CXCL10 (gene 3627)
Briefly: BSK_KF3CT_IP10: BioMAP Diversity Plus: KF3CT Assay for Interferon-gamma inducible Protein 10 (IP10) Biomarker Activity (AID 2283068). The following applies: primary human keratinocytes with fibroblasts; actives raise or lower the signal. A digest of the protocol:
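In a primary skin co-culture of keratinocytes and fibroblasts, IP-10 is quantified by ELISA at 24 h after dosing. SRB staining of parallel wells monitors overt toxicity. Curves are fitted both directions against DMSO.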

Experiment [18] in a line: BSK_KF3CT_SRB: Viability Assessment in the BioMAP Diversity Plus: KF3CT Assay (AID 2283069).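 Also: total protein by sulforhodamine B staining as a cytotoxicity measure; read 24 h after compound addition.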 The following applies: primary human keratinocytes with fibroblasts. In a few lines:
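Human keratinocyte and foreskin fibroblast co-culture exposed to chemical for 24 h. Total protein measured in parallel cultures by 0.1% sulforhodamine B staining after 10% TCA fixation, read at 560 nm; bidirectional fit relative to DMSO.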

Read-out in experiment [19]: Monokine induced gamma interferon (MIG), CXCL9 (gene 4283)
Briefly: BSK_hDFCGF_MIG: BioMAP Diversity Plus: hDFCGF Assay for Monokine induced gamma interferon (MIG) Biomarker Activity (AID 2283063). The following applies: primary human foreskin fibroblasts; actives raise or lower the signal. A digest of the protocol: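 Human primary foreskin fibroblasts in the hDFCGF system, exposed to test chemical for 24 h; MIG measured by ELISA. Bidirectional curve fitting against DMSO negative control as activity baseline.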

Read-out in experiment [20]: Macrophage colony-stimulating factor (MCSF), CSF1 (gene 1435)
Briefly: BSK_hDFCGF_MCSF: BioMAP Diversity Plus: hDFCGF Assay for Macrophage colony-stimulating factor (MCSF) Biomarker Activity (AID 2283060). The conditions noted are these: primary human foreskin fibroblasts; actives raise or lower the signal. In a few lines:
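M-CSF levels read by ELISA at 24 h post-dosing in human skin fibroblasts. Parallel cultures stained with SRB assessed cytotoxicity at the same time point; response fitted in both directions against the DMSO baseline.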

Several values for one entry are separate records, joined by “and”; a condition that tells them apart may be missing. Equal entries are not always repeated. Some structures have more than one record in an assay (separate samples or runs), and their calls can disagree. Activity calls are given as the source filed them. The calls were made as follows: active = hit-call score of the fitted dose curve at least 0.9, where 1 is the maximum; inactive = score below 0.9.

On to `COC(=O)C(C)Oc1ccc(Oc2ccc(Cl)cc2Cl)cc1` (stereo not given), for which the outcome in experiment [1], in experiment [2], in [3], in experiment [4], in experiment [5] and in [6] was inactive. In addition, the outcome in [7], in experiment [8], in experiment [9], in experiment [10], in experiment [11] and in experiment [12] was inactive. For the same compound, the result in experiment [13], in experiment [14], in [15], in experiment [16], in experiment [17] and in experiment [18] was inactive. Further, the AC50 in experiment [10] was 29.5 µM (active) and 36.7 µM (active); in experiment [16], 25.1 µM (active); in [17], 25.4 µM (active) and 20 µM (active).

In the case of `CCCN(CCC)c1c([N+](=O)[O-])cc(S(N)(=O)=O)cc1[N+](=O)[O-]`, the AC50 in [1] was 35.6 µM (active) [middle of 4 runs]; in experiment [2], 37.6 µM (active) and 34.1 µM (active); in [3] it was 21.1 µM (active) and 34.7 µM (active) and 30.7 µM (active); in experiment [4], 32.5 µM (active) and 31.4 µM (active); in [5] it was 34.5 µM (active) [middle of 4 runs]; in [6] it was 36.4 µM (active) [middle of 4 runs]. Besides, the AC50 in [7] is 30.9 µM (active) and 16.5 µM (active); in experiment [9] it was 34.5 µM (active); in experiment [10], 24.3 µM (active) [middle of 4 runs]; in experiment [11], 21.1 µM (active) and 29.3 µM (active) and 31.4 µM (active); in experiment [12] it was 33.5 µM (active) and 34 µM (active); in experiment [13], 33.6 µM (active) and 348 nM (active). Moreover, the AC50 in experiment [14] is 32.7 µM (active) and 35.6 µM (active); in experiment [15], 21.1 µM (active) and 21.6 µM (active); in [18], 34.6 µM (active). The outcome in experiment [2], in experiment [3], in experiment [4], in experiment [7], in experiment [8] and in experiment [9] was inactive. Moreover, the result in experiment [12], in experiment [13], in experiment [14], in [15], in experiment [16] and in experiment [17] was inactive. The result in experiment [18] was inactive.

With `CCCCNC(=O)OCC#CI`, the half-maximal activity concentration (AC50) was 30.5 µM (active) and 30.6 µM (active) in experiment [1]; 4.72 µM (active) and 36.3 µM (active) in [2]; 24.6 µM (active) in [3]; 3.5 µM (active) and 5.34 µM (active) in experiment [4]; 12.7 µM (active) and 13.9 µM (active) in [5]; 11.1 µM (active) and 14.6 µM (active) in experiment [6]. The AC50 in experiment [7] is 7.69 µM (active) and 7.7 µM (active); in experiment [8] it was 11.6 µM (active); in experiment [9] it was 10.2 µM (active) and 11 µM (active); in experiment [10], 134 nM (active) and 534 nM (active); in experiment [11] it was 12.4 µM (active) and 3.49 µM (active); in experiment [12], 7.08 µM (active) and 26 µM (active). The AC50 in experiment [19] was 5.27 µM (active) and 3.85 µM (active); in experiment [13], 8.48 µM (active) and 7.13 µM (active); in experiment [14], 3.08 µM (active) and 10.7 µM (active); in [15] it was 7.77 µM (active) and 7.46 µM (active); in experiment [16] it was 35.1 µM (active) and 15.5 µM (active); in [17], 33.2 µM (active) and 11.9 µM (active). Besides, the AC50 in experiment [18] was 29.3 µM (active) and 18 µM (active). For the same compound, the result in experiment [3] and in experiment [8] was inactive.

Consider `COC(=O)N(OC)c1ccccc1COc1ccn(-c2ccc(Cl)cc2)n1`, for which the outcome in [1], in experiment [3], in experiment [4], in experiment [5], in experiment [8] and in [12] was inactive. The outcome in [19], in experiment [14], in experiment [16] and in experiment [18] was inactive. Also, the AC50 in [2] was 31.2 µM (active); in experiment [6], 11.7 µM (active); in [7], 800 nM (active); in experiment [9], 5.63 µM (active); in experiment [10], 1.84 µM (active); in experiment [20] it was 20 µM (active). Further, the AC50 in experiment [11] is 13.4 µM (active); in experiment [13], 4.62 µM (active); in experiment [15] it was 2.46 µM (active); in experiment [17] it was 6.72 µM (active).
